# From PubChem
# A selection: hits, their analogues and other compounds. The true share with any hit is near 6.5%.
# Vaccinia Venus: inhibitors of vaccinia virus (Venus reporter); Vaccinia virus Venus reporter expression, fluorescence; Potency, µM (series often up to 36.5 µM), for inactives: top-dose activity change, negative = inhibition, usual class: inhibitors; hit rate 0.46% among 330,000; calls by dose curve; tested in A549 cells; also: potency is read from the fitted curve at half-maximal effect; nearly all actives have a fitted effect of over 30% in size
# VACV mCherry inh: vaccinia inhibition (mCherry reporter). Vaccinia virus mCherry reporter infection, fluorescence. Potency, µM (highest dose often 36.5 µM), inactives show top-dose activity change, negative = inhibition, usual class: inhibitors. hit rate 0.63% among 310,000. AID 720579; calls by dose curve; tested in A549 cells; also: potency is read from the fitted curve at half-maximal effect; nearly all actives have a fitted effect of over 35% in size
# MARV entry inh: Marburg virus entry inhibition; Marburg virus pseudotyped entry inhibition, cell reporter; Potency, µM (doses to about 37.8 µM), for the others: top-dose activity change, negative = inhibition, usual class: inhibitors; hit rate 1.8% among 300,000; calls by dose curve; tested in HEK293 cells; also: potency is read from the fitted curve at half-maximal effect
# HCMV antiviral: inhibitors of human cytomegalovirus. activity change, negative = inhibition, % at 57.5 µM. HFF cells, HCMV-luciferase reporter, 72 h; hits give low values. AID 1259415. hit rate 4.5% among 410,000; in the data active = activity change below about -60%; inconclusive = no clear call, values can overlap the other calls; inactive = above about -39%
#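 HFF cells seeded 16 h at 37C, treated with compounds, infected with luciferase-reporter HCMV at MOI 1 PFU/cell; luciferase read at 72 h post infection, normalized to buffer-only and Salinomycin controls.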
# FMDV antiviral: blocks foot and mouth disease virus; FMDV antiviral cell-based qHTS; hit rate 1.2% among 410,000; AID 1159524; Potency, µM (series often up to 57.9 µM), inactives show at the highest dose activity change, negative = inhibition, usual class: inhibitors; calls by dose curve; tested in HEK293T cells; also: read-out not given here; potency is read from the fitted curve at half-maximal effect; nearly all actives have a fitted effect of over 45% in size
# Lassa entry inh: blocks Lassa virus binding to or entry into cells | Lassa virus pseudotype entry inhibition, cell reporter | hit rate 1.2% among 300,000 | Potency, µM (doses to about 37.9 µM), for the others: at the top dose activity change, negative = inhibition, most hits filed as inhibitors; calls by dose curve; tested in HEK293 cells; also: potency is read from the fitted curve at half-maximal effect; nearly all actives have a fitted effect of over 50% in size
# Starred values were filed as active, the others as inactive; i = inactive; ? = inconclusive; · = no result shown; ! = not confirmed by another sample; [ ] = another dose, or the depositor's remark. % is scaled to controls: 0 for no effect and ±100 for the full control effect.
SMILES,Vaccinia Venus,VACV mCherry inh,MARV entry inh,HCMV antiviral,FMDV antiviral,Lassa entry inh
CC1NC2(C(=O)N(Cc3ccccc3)c3ccccc32)C2C(=O)N(c3ccccc3)C(=O)C12 (stereo not given),-8%,i,-2%,-98*,-7%,·
O=C(Nc1ccc(NC(=O)c2ccc3c(c2)OCCO3)cc1)c1ccccc1,-11%,-7%,?,?,30%,?
Cc1ccc(C)c(-c2nnc(NC(=O)c3ccc4c(c3)OCCO4)o2)c1,-3%[7.34 µM],-4%[7.34 µM],·,?,-21%,-7%[46.1 µM]
Cc1cccc(C(=O)N2CCc3cc(CNC(=O)c4ccnn4C)ccc32)c1,-13%,i,·,4,20µM*,?
COc1cccc(NC(=O)N(C)C[C@H]2Oc3cc(C#Cc4ccncc4)ccc3S(=O)(=O)N([C@H](C)CO)C[C@H]2C)c1,?,?,·,-109*,91%,·
FC(F)(F)c1cccc(NC(=S)N(CCCN2CCCC2)Cc2cccn2Cc2ccc(Cl)cc2)c1,?,?,?,-67*,28µM*,?
COc1ccc(NC(=O)CN(Cc2ccccc2)Cc2ccccc2)cc1S(N)(=O)=O,-15%,-3%,-8%,-62*,46%,0%
COC(=O)Nc1nc(-c2ccccc2)c(C(=O)c2ccccc2)s1,?,·,?,?,-15%,3.2µM*
O=C(O)c1ccccc1N/N=C/c1cc(Br)cc(Br)c1O,-5%,-22%,15µM*,34,-2%,?
CN(Cc1ccccc1)C(=S)NC(=O)c1ccccc1,-9%,?,?,7,3%,-27%[46.1 µM]
CCCCCSc1nc2sc3c(c2c(=O)n1-c1ccc(OC)cc1)CCN(C(C)=O)C3,-27%,-24%,4%[46.1 µM],?,0%,-1%[46.1 µM]
Cc1ccc2c(c1)CCCN2C(=O)c1cnn2c1NC(=C1CC1)C=C2C(F)F,?,-30%,·,·,·,·
Cc1ccc2cc(CCNC(=O)CC(C)C)c(=O)[nH]c2c1,-6%,i,·,-67*,-13%,·
CCOc1ncccc1C(=O)N(C)CC(=O)Nc1ccc(C)cc1,-12%,-27%,11%,5,0%,-3%
CCc1ccccc1N(C)C(=O)c1sc2nc3n(c(=O)c2c1C)CCCCC3,-13%,-10%,·,2,-7%,-11%[46.1 µM]
COC(=O)c1c(-c2ccc(Cl)cc2)noc1N1CCN(c2cccc(OC)c2)CC1,-23%,-11%,·,-72*,?,12%[46.1 µM]
CCN1C(=O)[C@H]2[C@H]3[C@H](O)[C@H](O)C/C(=N\OC[C@H]4O[C@H](c5ccccc5)C=C[C@@H]4Oc4ccc(OC)cc4)[C@@H]3CC[C@H]2C1=O,·,·,-28%[14.2 µM],·,·,·
O=C(NCCc1c[nH]c2ccccc12)O[C@H]1CC[C@@]23CCCN2C(=O)CCC[C@H]3[C@H]1Cc1ccccc1,·,·,·,16,·,·
Cc1nc2ccccc2c(N)c1C(=O)/C=C/c1ccccc1,?,16µM*,?,-99*,18µM*,10µM*
Cc1ccc(NC(=O)c2ccc(=O)[nH]n2)cc1S(=O)(=O)Nc1ccccc1Cl,·,·,·,0,41%,·
O=C(Nc1ccc(S(=O)(=O)Nc2ccc(F)cc2)cc1)c1ccc(CN2CCOCC2)cc1,-35%,-15%,?,-65*,?,?
O=C(COC(=O)c1ccc[nH]c1=O)Nc1ccc(S(=O)(=O)N2CCCC2)cc1,·,·,·,?,-8%,·
OC[C@@H]1CN(Cc2ccc(-c3ccccc3)cc2)C[C@H](n2cnc3c(NCc4ccncc4)ncnc32)O1,?,10µM*,·,-91*,-4%,·
CCOC(=O)c1cc(-c2ccc(OC)cc2)n(CCC(=O)NCc2ccc(OC)cc2)c1C,-4%,0%,·,13,-2%,-23%[46.1 µM]
CCCCCn1c(C(C)NC(=O)c2ccccc2)nc2ccccc21 (stereo not given),-8%,-18%,-18%[46.1 µM],-9,-19%,20%[46.1 µM]
CCOC(=O)N1CCN(Cc2ccc3c(c2)CN(C(=O)c2cc(-c4ccccc4)on2)CCO3)CC1,-19%,-24%,·,·,28µM*,·
COc1ccccc1-c1cc2nc(-c3ccccc3)cc(N3CCN(C(=O)c4ccoc4)CC3)n2n1,?,?,·,-103*,7.9µM*,·
N#Cc1c(NC(=O)CSc2ncc(-c3ccccc3)n2CC2CCCO2)sc2c1CCCC2 (stereo not given),·,·,5.2µM*,-62*,0%,7.3µM*
